Assay results published in article PMC5540273 (PLoS ONE, 2017).

Experiments:
Conditions in all cases: concentration: 1 μM, replicates: in singlicate; n = 1
RIPK5 = tested on: RIPK5
ROCK1 = tested on: ROCK1
ROCK2 = tested on: ROCK2
ROS1 = tested on: ROS1
[1] = tested on: RPS6KA4(Kin.Dom.1-N-terminal)
[2] = tested on: RPS6KA4(Kin.Dom.2-C-terminal)
[3] = tested on: RPS6KA5(Kin.Dom.1-N-terminal)
[4] = tested on: RPS6KA5(Kin.Dom.2-C-terminal)
[5] = tested on: T1, RSK1(Kin.Dom.1-N-terminal)
T1 construct: gene RPS6KA1

[6] = tested on: T2, RSK1(Kin.Dom.2-C-terminal)
T2 construct: gene RPS6KA1

[7] = tested on: T3, RSK2(Kin.Dom.1-N-terminal)
T3 construct: gene RPS6KA3

[8] = tested on: T4, RSK2(Kin.Dom.2-C-terminal)
T4 construct: gene RPS6KA3

[9] = tested on: T5, RSK3(Kin.Dom.1-N-terminal)
T5 construct: gene RPS6KA2

[10] = tested on: T6, RSK3(Kin.Dom.2-C-terminal)
T6 construct: gene RPS6KA2

[11] = tested on: T7, RSK4(Kin.Dom.1-N-terminal)
T7 construct: gene RPS6KA6

[12] = tested on: T8, RSK4(Kin.Dom.2-C-terminal)
T8 construct: gene RPS6KA6

S6K1 = tested on: S6K1
SBK1 = tested on: SBK1
SGK2 = tested on: SGK2
SGK3 = tested on: SGK3
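Note: KINOMEscan kinase panel screen.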

Compound | %Inh (RIPK5) | %Inh (ROCK1) | %Inh (ROCK2) | %Inh (ROS1) | %Inh [1] | %Inh [2] | %Inh [3] | %Inh [4] | %Inh [5] | %Inh [6] | %Inh [7] | %Inh [8] | %Inh [9] | %Inh [10] | %Inh [11] | %Inh [12] | %Inh (S6K1) | %Inh (SBK1) | %Inh (SGK2) | %Inh (SGK3)
O=C(c1ccc(-c2cc(-c3c[nH]nc3-c3ccccn3)ccn2)cc1)N1CCOCC1 [GW812171] | 22% | 0% | 24% | 0% | 6% | 0% | 0% | 0% | 14% | 0% | 31% | 0% | 0% | 0% | 9% | 24% | 13% | 0% | 0% | 16%
O=C(Nc1n[nH]c2cc(-c3cccc(F)c3)ccc12)C1CC1 [SB-735464] | 23% | 18% | 4% | 16% | 0% | 9% | 0% | 24% | 1% | 26% | 0% | 15% | 2% | 0% | 9% | 17% | 49% | 21% | 0% | 13%
CNc1ncnc2[nH]ncc12 [SKF-18355] | 8% | 91.5% | 84% | 0% | 23% | 0% | 0% | 17% | 0% | 15% | 46% | 0% | 5% | 22% | 16% | 0% | 24% | 0% | 0% | 0%
CCc1nc(-c2cccc(C)c2)c(-c2ccnc(NCc3ccccc3)c2)s1 | 14% | 0% | 0% | 0% | 0% | 1% | 1% | 4% | 0% | 57% | 0% | 0% | 0% | 2% | 0% | 53% | 4% | 0% | 4% | 0%
O=c1cc(N2CCOCC2)nc2n(Cc3cccc4ccccc34)ccn12 [GSK2333389] | 0% | 0% | 19% | 0% | 12% | 0% | 0% | 0% | 0% | 0% | 0% | 0% | 2% | 0% | 0% | 8% | 0% | 14% | 0% | 0%
Cc1nnc(-c2ccc(C)c(-c3ccc(C(=O)Nc4ccc(NS(C)(=O)=O)cc4)cc3)c2)o1 [GW702865] | 4% | 0% | 11% | 0% | 1% | 0% | 0% | 17% | 13% | 0% | 0% | 0% | 0% | 0% | 0% | 0% | 0% | 0% | 0% | 4%
Cc1cccc(-c2nc(Nc3ccc4ncsc4c3)c3ccccc3n2)n1 [GW867588] | 24% | 45% | 13% | 17% | 30% | 0% | 0% | 8% | 0% | 16% | 8% | 0% | 0% | 9% | 6% | 8% | 0% | 19% | 0% | 0%
CC(C)Oc1ccc2c(-c3ccnc(Nc4ccc(N5CCN(C)CC5)cc4)n3)cnn2n1 [GW696155] | 77% | 98.8% | 99.7% | 51% | 0% | 99.8% | 0% | 98.9% | 34% | 90% | 44% | 28% | 7% | 77% | 0% | 95.1% | 44% | 88% | 52% | 58%
CC(C)(C)n1cnc2c(N)ncnc21 [SKF-97359] | 0% | 52% | 33% | 64% | 10% | 0% | 0% | 0% | 0% | 80% | 0% | 18% | 2% | 18% | 0% | 46% | 5% | 0% | 0% | 0%
O=c1cc(N2CCOCC2)nc2n(Cc3cccc(C(F)(F)F)c3)ccn12 [GSK2297543] | 0% | 0% | 17% | 32% | 13% | 0% | 4% | 6% | 0% | 15% | 16% | 6% | 0% | 6% | 0% | 13% | 0% | 37% | 0% | 5%
